Hits are enriched below; roughly 2.4% of the tested compounds scored in any of these assays.
Pol kappa inh: blocks human DNA polymerase kappa activity | purified Pol kappa, fluorescent DNA synthesis assay, 10 min | Q9UBT6 | Potency, µM (titrated, usually from 107 µM), for the others: at the top dose activity, negative = inhibition, usual class: inhibitors | actives 0.53% (n = 400,000); further: on the % scale 0 is the no-effect control and ±100 the full control effect
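Fluorescent qHTS in 1536-well format: enzyme (10 nM) and compound sat 15 min at room temperature before 50 nM substrate (final) was added. Signal taken at 0 and 10 min; no-enzyme buffer wells were negative controls.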
FEN1 inh: blocks human flap endonuclease 1; Recombinant FEN1 flap cleavage, fluorescence, 15 min; Potency, µM (doses to about 114 µM), inactives show top-dose activity change, negative = inhibition, most hits filed as inhibitors; actives 0.35% (n = 390,000); AID 588795; further: on the % scale 0 is the no-effect control and ±100 the full control effect; nearly all actives have a fitted effect of over 65% in size
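FEN1 at 10 nM preincubated with compounds 15 min at room temperature, then flap DNA substrate added at 50 nM final. Signal read at 0 and 15 min; concentration-response fitted with four-parameter Hill equation.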
Pol iota inh: blocks human DNA polymerase iota activity. Q9UNA4. Pol iota fluorescent replication assay, 10 min. Potency, µM (top dose mostly 115 µM), without a hit: at the highest dose activity, negative = inhibition, actives largely listed as inhibitors. actives 1% (n = 390,000). AID 588590
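Pol iota at 10 nM preincubated 15 min with compounds at room temperature; reaction started with fluorescent substrate, 50 nM final. Fluorescence read kinetically at 0 and 10 min; buffer-only wells as negative control.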
WRN inhibitor: inhibitors of human WRN helicase. Q14191. WRN helicase unwinding, fluorescent forked duplex, kinetic. Potency, µM (top dose mostly 114 µM), without a hit: top-dose activity change, negative = inhibition, hits mostly inhibitors. actives 0.46% (n = 360,000). AID 651768; further: on the % scale 0 is the no-effect control and ±100 the full control effect; nearly all actives have a fitted effect of over 55% in size
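WRN at 20 nM final was preincubated with compound for 15 min at room temperature; reaction started with 100 nM forked duplex oligonucleotide carrying fluorophore and quencher plus 2 mM ATP (final). Unwinding followed kinetically by red fluorescence (ex 525/em 598 nm).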
Pol eta inh: blocks human DNA polymerase eta activity; Q9Y253; recombinant Pol eta, fluorescent DNA replication assay; Potency, µM (doses to about 114 µM), for the others: at the highest dose activity change, negative = inhibition, usual class: inhibitors; actives 1.2% (n = 390,000); further: on the % scale 0 is the no-effect control and ±100 the full control effect
Target sequence (Q9Y253 whole entry, looked up): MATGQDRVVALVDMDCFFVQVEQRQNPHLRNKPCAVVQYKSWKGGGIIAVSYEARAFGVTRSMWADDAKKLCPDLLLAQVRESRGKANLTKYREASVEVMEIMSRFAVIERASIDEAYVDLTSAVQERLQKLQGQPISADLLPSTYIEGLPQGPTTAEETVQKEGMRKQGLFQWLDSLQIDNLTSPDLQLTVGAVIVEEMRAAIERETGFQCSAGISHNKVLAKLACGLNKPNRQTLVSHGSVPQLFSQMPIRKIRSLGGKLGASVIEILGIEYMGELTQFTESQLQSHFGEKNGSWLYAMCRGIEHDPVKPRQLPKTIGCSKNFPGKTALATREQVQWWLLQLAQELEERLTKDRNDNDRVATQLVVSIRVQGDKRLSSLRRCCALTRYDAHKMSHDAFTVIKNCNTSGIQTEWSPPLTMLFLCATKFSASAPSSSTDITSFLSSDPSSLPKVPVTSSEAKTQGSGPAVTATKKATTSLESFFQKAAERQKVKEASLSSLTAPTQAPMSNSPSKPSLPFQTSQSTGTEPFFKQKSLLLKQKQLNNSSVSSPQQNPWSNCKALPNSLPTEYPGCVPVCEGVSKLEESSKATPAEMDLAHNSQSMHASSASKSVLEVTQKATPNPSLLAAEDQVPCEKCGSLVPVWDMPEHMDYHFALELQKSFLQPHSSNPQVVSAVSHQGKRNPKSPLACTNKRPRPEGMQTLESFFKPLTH
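Fluorescent replication assay: 50 nM final substrate added after a 15 min room-temperature compound preincubation with 10 nM enzyme. Signal taken at 0 min and again at 10 min.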
Pol beta inh: inhibitors of human DNA polymerase beta. P06746. Pol beta primer extension/strand displacement, fluorescence kinetic. Potency, µM (doses to about 114 µM), inactives show at the highest dose activity change, negative = inhibition, actives largely listed as inhibitors. actives 1.3% (n = 340,000). AID 485314; further: on the % scale 0 is the no-effect control and ±100 the full control effect
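Homogeneous kinetic assay of primer extension and strand displacement by 10 nM Pol beta, preincubated 15 min at room temperature with compound before 50 nM substrate (final) was added. Read at 0 and 10 min; four-parameter Hill fit.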
* hit, by the source's call; ? = inconclusive; . = not tested or not shown; [ ] = remark or other dose. The call rests on the fitted dose curve; in most records, active means well fitted curve in the direction sought with a large enough effect; inconclusive means small, poorly fitted or top-dose-only effect, or another doubt; inactive means no such curve, though single readings can be large; an effect the other way counts as inactive or inconclusive. Potency means the concentration at half of the fitted maximal effect.

SMILES	Pol kappa inh	FEN1 inh	Pol iota inh	WRN inhibitor	Pol eta inh	Pol beta inh
O=C(CCCN1CCC2(CC1)C(=O)N(Cc1cccc(F)c1)CN2c1ccccc1)c1ccc(F)cc1	-1%[19.4 µM]	.	.	.	.	.
COC(=O)C1=C(C)N(Cc2ccco2)C(=O)/C1=C\c1ccc(N(C)C)cc1	?	3%	15%	66%	-15%	30%
CCC(=O)Nc1ccccc1	-2%	-3%	6%	1%	-7%	24%
C=CCN1C(=O)/C(=C\c2ccc(N3CCOCC3)o2)C(=O)NC1=S	-11%	12%	?	-25%	28µM*	-2%
CCc1ccc(NC(=O)Cn2c(=O)oc3cc(S(=O)(=O)NCc4ccccc4)ccc32)cc1	-31%	5%	-13%	.	-9%	20µM*
COC(=O)C1=Nc2ccccc2/C1=C\c1c(O)n(-c2cc(OC)ccc2OC)c(=O)[nH]c1=O	-20%	-16%	-8%	50µM*	?	-21%
C[C@H](N)C(=O)NCC(=O)N[C@H]1CSSC[C@@H](C(=O)O)NC(=O)[C@H](CO)NC(=O)[C@H]([C@@H](C)O)NC(=O)[C@H](Cc2ccccc2)NC(=O)[C@H]([C@@H](C)O)NC(=O)[C@H](CCCCN)NC(=O)[C@H](Cc2c[nH]c3ccccc23)NC(=O)[C@H](Cc2ccccc2)NC(=O)[C@H](Cc2ccccc2)NC(=O)[C@H](CC(N)=O)NC(=O)[C@H](CCCCN)NC1=O	5%[60.1 µM]	.	.	.	.	.
CN(C)[C@H]1C(=O)C(C(N)=O)=C(O)[C@]2(O)C(=O)C3=C(O)c4c(O)cccc4[C@@](C)(O)[C@H]3C[C@@H]12	-8%[12 µM]	.	.	.	.	.
[Hg+][c]1ccccc1	2%[19.4 µM]	10µM*	14µM*	.	.	.
CN1C(=O)C(=Cc2ccccc2OCc2ccc(Cl)cc2)C(=O)N(C)C1=O	-9%	-1%	55%	-24%[57.1 µM]	-3%	0%
CCCOCCN(C(=O)CCl)c1c(CC)cccc1CC	15%[60.1 µM]	.	.	.	.	.
CCC(C)(C)O	11%[60.1 µM]	.	.	.	.	.
CC12CCC3C4CCC(=O)C(O)=C4CCC3C1CCC2OC(=O)CCC1CCCC1 (centres undefined)	-1%[19.4 µM]	.	.	.	.	.
CCOC(=O)C1CCN(/C=C2/C(=O)NC(=O)N(Cc3ccco3)C2=O)CC1	35µM*	-35%	18µM*	?	7.1µM*	22µM*
CCC(C)N1C(=O)/C(=C\c2cc3c4c(c2)CCCN4CCC3)C(=O)NC1=S (centres undefined)	-34%	8%	?	?	?	45µM*
COc1cc(/C=C2/C(=O)NC(=O)N(c3ccc(C)cc3)C2=O)cc(OC)c1OC	-14%	0%	69%	?	-14%	-23%
Cc1ccc(CCNC(=O)Cn2nc(C)c3c(C)n(-c4ccc(C)cc4)nc3c2=O)cc1	-2%	8%	-7%	.	?	79µM*
Cc1c(C(=O)Nc2ccc(Br)cc2F)oc2ccc(S(=O)(=O)N3CCCCC3)cc12	-10%[60.1 µM]	-2%	-5%	.	4%	0%
Nc1ccccc1C(=O)OC1CSC1	-2%	-3%	9%	-16%[57.1 µM]	?	56µM*
O=C(C1CCCN(S(=O)(=O)c2ccc(F)cc2)C1)N1CCOCC1 (centres undefined)	7%	0%	48%	8%	-11%	.
O=C1NC(=O)C(=Cc2ccc(-c3ccccc3[N+](=O)[O-])o2)C(=O)N1	-15%	?	?	?	-12%	4%
CC(=O)C1CCC2C3CCC4CC(C)(O)CCC4(C)C3CCC12C (centres undefined)	13%[60.1 µM]	.	.	.	.	.
CC1(C)CC(=O)C(C2(O)C(=O)NC(=O)NC2=O)=C(O)C1	0%	-13%	8.9µM*	-9%	4%	13%
CCOc1ccc(N2C(=O)/C(=C/c3ccco3)C(=O)NC2=S)cc1	1.6µM*	?	-96%	11µM*	-101%	13µM*
CCOc1ccc(C=C2C(=O)NC(=S)NC2=O)cc1OCC	-12%	2%	?	?	4%	.
SMILES	Pol kappa inh	FEN1 inh	Pol iota inh	WRN inhibitor	Pol eta inh	Pol beta inh
COc1cc2c(cc1O)[C@@H]1Cc3ccc(OC)c(O)c3CN1CC2	-5%	?	10µM*	16%	?	.
O=C1NC(=O)N(Cc2ccccc2)C(=O)/C1=C/c1cnc(-c2ccccc2)nc1	-7%	7%	28%	?	-13%	7%
O=C1NC(=S)NC(=O)C1c1ccccc1	-7%	-11%	8%	-6%	-5%	.
CN1CC[C@@]2(c3cccc(O)c3)Cc3nc4ccccc4cc3C[C@H]2C1	-4%[19.4 µM]	.	.	.	.	.
Cc1ccsc1/C=C1\C(=O)NC(=S)N(C)C1=O	3%	79µM*	?	50µM*	-17%	25%
O=C(O)c1cccc2c1NC(c1cccc([N+](=O)[O-])c1)C1CC(Sc3ccccc3[N+](=O)[O-])C(Cl)C21 (centres undefined)	?	-26%	?	-32%	32µM*	?
CN1/C(=C\C=C\C2=[N+](C)c3ccc4ccccc4c3C2(C)C)C(C)(C)c2ccccc21	.	.	.	.	.	79µM*
COCCNC(=O)c1c(N)n(Cc2ccco2)c2nc3ccccc3nc12	-17%	-8%	6%	-19%	-17%	11%
Cc1ccc(N2C(=O)NC(=O)/C(=C\C=C\c3ccco3)C2=O)cc1	-100%	?	18µM*	?	50µM*	?
Oc1c(Br)c(Br)c(Br)c(Br)c1Br	?	50µM*	?	-29%	?	.
CCOC(=O)c1c(NS(=O)(=O)c2ccccc2)n(CCCOC)c2nc3ccccc3nc12	-22%	-6%	1.1µM*	-30%	?	1%
CCCCN1C(=O)NC(=O)/C(=C/c2cnc(SC)nc2)C1=O	-9%	1%	-4%	40µM*	2%	-2%
CC(C)NC(=O)C(C)N1CCN(S(=O)(=O)c2ccc3ccccc3c2)CC1 (centres undefined)	2%	-5%	39%	-17%	11%	3%
CN(C)[C@@H]1C(=O)C(C(N)=O)=C(O)[C@]2(O)C(=O)C3=C(O)c4c(O)cccc4[C@@](C)(O)[C@H]3[C@H](O)[C@@H]12	4.7µM*	.	.	.	.	.
COc1ccc(S(=O)(=O)Nc2cc([N+](=O)[O-])ccc2OC)cc1	-12%	2%	159%	1%	-23%	?
COc1ccc(CCNCc2ccc3c(c2)n(C)c(=O)n3C)cc1	0%	-3%	7%	.	1%	1%
COc1ccccc1CNC(=O)CCNS(=O)(=O)c1ccc2c(c1)oc(=O)n2C	-2%	-11%	11%	4%	-4%	41%

Assay outcomes (PubChem BioAssay)
